# Test results from PMC4336329 (PLoS ONE, 2015).
# The whole screen tested about 310,000 compounds, of which about 14,000 (4.5%) showed an effect of 50% or more. Effects have a minus sign here. The list comes from a sample in which strong results are over-represented; it also holds similar structures and randomly drawn compounds.
# Biological target: human ether-à-go-go-related gene (hERG) potassium channel (human, UniProt Q12809)
# Test: primary screen, population patch clamp on CHO cells stably expressing hERG; higher = less effect of the substance
# 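Also: peak tail current of the secondary pulse compared with the same well before compound.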
# Chain of human ether-à-go-go-related gene (hERG) potassium channel (Q12809 whole entry, looked up): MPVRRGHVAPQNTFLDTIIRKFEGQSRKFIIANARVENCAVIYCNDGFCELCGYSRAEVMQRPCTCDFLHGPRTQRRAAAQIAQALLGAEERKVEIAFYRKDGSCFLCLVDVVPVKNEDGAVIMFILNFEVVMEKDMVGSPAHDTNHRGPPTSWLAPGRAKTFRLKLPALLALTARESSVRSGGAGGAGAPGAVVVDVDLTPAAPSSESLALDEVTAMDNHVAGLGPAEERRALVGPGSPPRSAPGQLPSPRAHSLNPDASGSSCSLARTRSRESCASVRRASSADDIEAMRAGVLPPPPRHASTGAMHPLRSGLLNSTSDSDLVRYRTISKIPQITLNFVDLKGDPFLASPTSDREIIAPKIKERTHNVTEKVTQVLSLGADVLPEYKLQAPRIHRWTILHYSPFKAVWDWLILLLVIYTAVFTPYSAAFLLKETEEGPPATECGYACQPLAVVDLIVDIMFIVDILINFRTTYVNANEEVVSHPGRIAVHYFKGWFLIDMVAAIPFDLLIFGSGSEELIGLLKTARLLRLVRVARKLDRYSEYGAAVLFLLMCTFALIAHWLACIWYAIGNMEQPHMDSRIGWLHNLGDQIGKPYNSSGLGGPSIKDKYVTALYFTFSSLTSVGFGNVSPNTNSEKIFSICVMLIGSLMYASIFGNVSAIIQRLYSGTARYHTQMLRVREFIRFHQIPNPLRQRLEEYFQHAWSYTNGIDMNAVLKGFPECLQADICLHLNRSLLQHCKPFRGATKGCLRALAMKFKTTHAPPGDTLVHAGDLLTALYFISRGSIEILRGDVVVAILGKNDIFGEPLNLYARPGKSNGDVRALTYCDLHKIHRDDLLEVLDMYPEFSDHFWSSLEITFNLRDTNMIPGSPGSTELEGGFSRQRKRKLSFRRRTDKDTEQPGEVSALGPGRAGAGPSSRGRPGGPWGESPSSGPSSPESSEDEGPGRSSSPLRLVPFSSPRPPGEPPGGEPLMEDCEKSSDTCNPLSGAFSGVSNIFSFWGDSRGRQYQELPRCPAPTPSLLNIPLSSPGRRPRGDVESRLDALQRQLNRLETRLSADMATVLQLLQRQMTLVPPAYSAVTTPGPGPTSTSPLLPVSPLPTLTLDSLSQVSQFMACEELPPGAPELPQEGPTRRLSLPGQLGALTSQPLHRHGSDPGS
row,SMILES,"hERG current change (%, negative = inhibition) at 10uM"
1,Cc1ccc(C)c(S(=O)(=O)N2CCN(C(=O)c3ccc(OCc4c(C)noc4C)cc3)CC2)c1,-21.9%
2,CCOC(=O)N1CCN(S(=O)(=O)c2ccc(C)cc2)C1c1ccc(OC)cc1 (stereo not drawn),-11.9%
3,COc1ccc(-c2cc(C)no2)cc1S(=O)(=O)N1CCN(c2ccccn2)CC1,-63.7%
4,COc1cccc2c1OCC(CN1CCN(Cc3ccccc3)C(CCO)C1)=C2 (stereo not drawn),-47.6%
5,O=C(Nc1sc2c(c1C(=O)NCC(O)CO)CCCC2)c1ccccc1 (stereo not drawn),6.02%
6,O=C(NC1CC1)C1CCN(C2CCN(C(=O)Cc3ccc(F)cc3)CC2)CC1,-2.99%
7,CCCCCCOc1ccc(N2C(=O)CC(N3CCN(CCN=CC4C(=O)CC(C)(C)CC4=O)CC3)C2=O)cc1 (stereo not drawn),-32.5%
8,CC(Sc1nnc(CN2CCCC2)n1Cc1ccccc1)C(=O)Nc1ccc(F)cc1 (stereo not drawn),-61.4%
9,O=C(c1ccccc1)c1ccc(OCC(O)CN2CCN(Cc3ccccc3)CC2)cc1 (stereo not drawn),-73.4%
10,COc1cc(OC)c(CN2CCC(CO)(CCOc3ccccc3)CC2)c(OC)c1,-86.4%
11,CCn1c(SCc2nc3sc(C(=O)O)c(C)c3c(=O)[nH]2)nc2ccccc21,3.32%
12,COc1ccc(/C=N/NC(=O)CNC(=O)C2COc3ccccc3O2)cc1OC (stereo not drawn),-15.7%
13,CCc1ccc(S(=O)(=O)NCCc2cn3ccc(C)cc3n2)s1,-54.2%
14,CCCn1c(NC(=O)C2CCN(C(=O)c3ccccc3C)CC2)nc2ccccc21,-16%
15,CC(C)CCCC(C)NC(=O)c1cc(S(=O)(=O)N2CCCCC2)ccc1N1CCOCC1 (stereo not drawn),-36.8%
16,O=C(/C=C/c1cccc(Cl)c1)Nc1ccncc1,-17.1%
17,Cc1nc2cc3nc(C(F)(F)F)[nH]c3cc2[nH]1,0.0754%
18,CCCCc1c(C)nc2c(OC)cccc2c1SCC(=O)O,12.3%
19,CN(C)c1ccc(P(=O)(Nc2ccc([N+](=O)[O-])cc2)N2CCOCC2)c(NC(=O)c2cccs2)c1 (stereo not drawn),16.9%
20,Cc1c(C)n(CCc2ccccc2)c2ncnc(NCCCO)c12,-40.1%
21,O=C(NC1CC1)C1=C[C@@H](c2coc3ccccc3c2=O)C[C@@H](OCCCCO)O1,-23.8%
22,CCOC(=O)C1CCCN(C(=O)CSc2nccn2C)C1 (stereo not drawn),-0.344%
23,N=c1c(C(=O)NCc2ccc(F)cc2)cc2c(=O)n3ccccc3nc2n1CCCN1CCOCC1,-83%
24,CC[C@@H](C)C(NC(=O)OC(C)(C)C)c1cn([C@@H](CCC(=O)OC(C)(C)C)C(=O)N2CCN(C(=O)OC(C)(C)C)CC2)nn1 (stereo partly drawn),-17.6%
25,COC(=O)[C@@H]1C[C@@H]2CC[C@@H](O)C[C@@H]2N1Cc1ccc(Cl)cc1,23.7%
26,Cl.c1ccc2c(c1)N1CCN=C1N2CCN1CCCCC1,-15.3%
27,COc1ccc(OCCSc2nc3nc(C)cc(C)n3n2)cc1,-13.1%
